Data as given in PubChem BioAssay (Tox21).
Values joined by “and” are separate entries in the source; they are usually repeats but may differ in a detail not shown here. Identical values can stand only once. Unmarked numbers belong to inactive results. Records with an inconclusive call do not appear. A call without a number means that no potency is given here. Active and inactive are the calls of the source. Unless noted, calls follow the shape of the dose curve; as a rule, active = well fitted curve in the direction sought with a large enough effect in the repeat runs; inconclusive = weak or mixed curves; inactive = flat fitted curve, though single readings scatter.

Assays:
[1] = qHTS assay to test for compound auto fluorescence at 535 nm (green) in HEK293 cells (AID 720680)
[2] = qHTS assay to test for compound auto fluorescence at 460 nm (blue) in HEK293 cell free culture (AID 720681)
Outline: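 Blue fluorescence (Ex 405/Em 460 nm, triamterene-equivalent) was read immediately after pin transfer of compound or DMSO into medium (DMEM, 10% FBS) without cells.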

[3] = qHTS assay to test for compound auto fluorescence at 535 nm (green) in HEK293 cell free culture (AID 720682)
Outline: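 DMEM + 10% FBS, cell-free; cpd or DMSO pinned in; Ex485/Em535 read; output as fluorescein-equivalent signal.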

[4] = qHTS assay to test for compound auto fluorescence at 590 nm (red) in HEK293 cell free culture (AID 720683)
Outline: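 Red-channel autofluorescence of compounds in culture medium (DMEM, 10% FBS), no cells, measured at 540/590 nm. Rose Bengal sodium is the reference fluorophore for equivalence.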

[5] = qHTS assay to test for compound auto fluorescence at 590 nm (red) in HepG2 cell free culture (AID 720684)
Outline: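 Steps: dispense MEM/10% FBS medium, no cells; pin compound or DMSO vehicle; read red channel, Ex/Em 540/590 nm. Output given as Rose Bengal sodium equivalents.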

[6] = qHTS assay to test for compound auto fluorescence at 460 nm (blue) in HepG2 cell free culture (AID 720685)
Outline: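 Compound (23 nL) or DMSO pinned into cell-free MEM with 10% FBS; blue fluorescence read at 405/460 nm excitation/emission, expressed as auto-fluorescence equivalency to triamterene.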

[7] = qHTS assay to test for compound auto fluorescence at 535 nm (green) in HepG2 cell free culture (AID 720686)
[8] = qHTS assay to test for compound auto fluorescence at 460 nm (blue) in HepG2 cells (AID 720687)
Outline: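 Blue-channel autofluorescence (Ex/Em 405/460 nm, triamterene-equivalent) was measured after 1 hr compound exposure at 37 C, 5% CO2. Cells were HepG2, plated overnight at 37 C in MEM plus 10% FBS.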

[9] = molecular target: Glucocorticoid receptor (Homo sapiens) (UniProt P04150); assay: qHTS assay to identify small molecule agonists of the glucocorticoid receptor (GR) signaling pathway (AID 720691; active = well fitted activation curve with a large enough effect in the signal ratio in the repeat runs, not every such curve was filed as active; the % refers to the signal ratio)
Outline: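 qHTS in GR-bla HeLa cells: 4 h settling at 37 C/5% CO2, 18 h compound incubation at 37 C, 2 h LiveBLAzer B/G FRET substrate at room temperature, fluorescence intensity measured.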

[10] = molecular target: Glucocorticoid receptor (Homo sapiens) (UniProt P04150); assay: qHTS assay to identify small molecule antagonists of the glucocorticoid receptor (GR) signaling pathway (AID 720692; active = well fitted inhibition curve with a large enough effect in the signal ratio in the repeat runs, not every such curve was filed as active; the % refers to the signal ratio; also: potency is read from the fitted curve at half-maximal effect)
Outline: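 Inhibition of glucocorticoid signalling is measured in HeLa cells with a GRE-controlled beta-lactamase reporter; cells are co-treated with compound and 5 nM dexamethasone (final) for 18 h before FRET substrate readout.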

Glucocorticoid receptor (Homo sapiens), sequence (P04150 whole entry, looked up): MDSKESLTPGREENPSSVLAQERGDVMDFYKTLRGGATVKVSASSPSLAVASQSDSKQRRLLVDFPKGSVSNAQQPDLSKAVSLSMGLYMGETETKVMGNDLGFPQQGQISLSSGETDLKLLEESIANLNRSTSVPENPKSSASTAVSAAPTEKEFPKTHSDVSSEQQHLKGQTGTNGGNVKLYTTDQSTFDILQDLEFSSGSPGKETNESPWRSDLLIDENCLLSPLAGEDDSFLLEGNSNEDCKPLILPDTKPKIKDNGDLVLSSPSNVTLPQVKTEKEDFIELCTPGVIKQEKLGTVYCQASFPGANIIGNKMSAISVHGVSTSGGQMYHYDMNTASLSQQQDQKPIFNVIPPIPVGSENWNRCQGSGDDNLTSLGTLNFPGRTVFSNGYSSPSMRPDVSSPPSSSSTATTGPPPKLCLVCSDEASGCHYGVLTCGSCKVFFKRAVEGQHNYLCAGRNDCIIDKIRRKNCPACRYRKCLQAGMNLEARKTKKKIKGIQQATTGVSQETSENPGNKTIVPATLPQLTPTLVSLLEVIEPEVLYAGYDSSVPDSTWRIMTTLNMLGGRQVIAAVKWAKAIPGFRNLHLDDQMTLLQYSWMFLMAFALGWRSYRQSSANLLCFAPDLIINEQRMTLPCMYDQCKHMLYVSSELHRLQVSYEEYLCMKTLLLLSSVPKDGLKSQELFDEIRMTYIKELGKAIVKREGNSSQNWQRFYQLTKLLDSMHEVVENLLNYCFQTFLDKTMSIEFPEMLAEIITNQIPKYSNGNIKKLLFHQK

CC(C)(c1ccccc1)c1ccc(Nc2ccc(C(C)(C)c3ccccc3)cc2)cc1
Potency [1]: inactive | Potency [2]: inactive | Potency [3]: inactive | outcome [4]: inactive | outcome [5]: inactive | Potency [6]: inactive | Potency [7]: inactive | Potency [8]: inactive

Cc1ccc(-c2cc(C(F)(F)F)nn2-c2ccc(S(N)(=O)=O)cc2)cc1
Potency [1]: inactive | Potency [2]: inactive | Potency [3]: inactive | outcome [4]: inactive | outcome [5]: inactive | Potency [6]: inactive | Potency [7]: inactive | Potency [8]: inactive

O=Nc1ccc(Nc2ccccc2)cc1
Potency [1]: inactive | Potency [2]: inactive | Potency [3]: inactive | outcome [4]: inactive | outcome [5]: inactive | Potency [6]: inactive | Potency [7]: inactive | Potency [8]: inactive

Oc1ccc(Cl)cc1Cc1cc(Cl)ccc1O
Potency [1]: inactive | Potency [2]: inactive | Potency [3]: inactive | outcome [4]: inactive | outcome [5]: inactive | Potency [6]: inactive | Potency [7]: inactive | Potency [8]: inactive

COc1ccc(COC(C)=O)cc1
Potency [1]: inactive | Potency [2]: inactive | Potency [3]: inactive | outcome [4]: inactive | outcome [5]: inactive | Potency [6]: inactive | Potency [7]: inactive | Potency [8]: inactive

CCc1ccc(C(c2ccc(CC)cc2)C(Cl)Cl)cc1
Potency [1]: inactive | Potency [2]: inactive | Potency [3]: inactive | outcome [4]: inactive | outcome [5]: inactive | Potency [6]: inactive | Potency [7]: inactive | Potency [8]: inactive | Potency [9]: inactive

CCCCN(CCO)CCCC
Potency [1]: inactive | Potency [2]: inactive | Potency [3]: inactive | outcome [4]: inactive | outcome [5]: inactive | Potency [6]: inactive | Potency [7]: inactive | Potency [8]: inactive

CC(=O)CC(=O)Nc1ccc2[nH]c(=O)[nH]c2c1
Potency [1]: inactive | Potency [2]: inactive | Potency [3]: inactive | outcome [4]: inactive | outcome [5]: inactive | Potency [6]: inactive | Potency [7]: inactive | Potency [8]: inactive

CCCCCCCCCCCCc1ccccc1O
Potency [1]: inactive | Potency [2]: inactive | Potency [3]: inactive | outcome [4]: inactive | outcome [5]: inactive | Potency [6]: inactive | Potency [7]: inactive | Potency [8]: inactive

O=c1n(CC2CO2)c(=O)n(CC2CO2)c(=O)n1CC1CO1 (stereo unspecified)
Potency [1]: inactive | Potency [2]: inactive | Potency [3]: inactive | outcome [4]: inactive | outcome [5]: inactive | Potency [6]: inactive | Potency [7]: inactive | Potency [8]: inactive

CN(C)c1ccc2nc3ccc(=[N+](C)C)cc-3sc2c1
Potency [1]: inactive | Potency [2]: inactive | Potency [3]: inactive | outcome [4]: inactive | outcome [5]: inactive | Potency [6]: inactive | Potency [7]: inactive | Potency [8]: inactive

CCCN[C@H]1CCc2nc(N)sc2C1
Potency [1]: inactive | Potency [2]: inactive | Potency [3]: inactive | outcome [4]: inactive | outcome [5]: inactive | Potency [6]: inactive | Potency [7]: inactive | Potency [8]: inactive

CC(C)C(=O)c1c(C(C)C)nn2ccccc12
Potency [1]: inactive | Potency [2]: inactive | Potency [3]: inactive | outcome [4]: inactive | outcome [5]: inactive | Potency [6]: inactive | Potency [7]: inactive | Potency [8]: inactive

CCCCC/C=C/CC1CC(=O)OC1=O (stereo unspecified)
Potency [1]: inactive | Potency [2]: inactive | Potency [3]: inactive | outcome [4]: inactive | outcome [5]: inactive | Potency [6]: inactive | Potency [7]: inactive | Potency [8]: inactive

CCC[C@H](N[C@@H](C)C(=O)N1[C@H](C(=O)O)C[C@@H]2CCCC[C@@H]21)C(=O)OCC
Potency [1]: inactive | Potency [2]: inactive | Potency [3]: inactive | outcome [4]: inactive | outcome [5]: inactive | Potency [6]: inactive | Potency [7]: inactive | Potency [8]: inactive | Potency [9]: inactive | Potency [10]: inactive

CC[C@]1(O)C[C@@H]2CN(CCc3c([nH]c4ccccc34)[C@@](C(=O)OC)(c3cc4c(cc3OC)N(C)[C@H]3[C@@](O)(C(=O)OC)[C@H](OC(C)=O)[C@]5(CC)C=CCN6CC[C@]43[C@@H]65)C2)C1
Potency [1]: inactive | Potency [2]: inactive | Potency [3]: inactive | outcome [4]: inactive | outcome [5]: inactive | Potency [6]: inactive | Potency [7]: inactive | Potency [8]: inactive | Potency [9]: inactive

COC(=O)[C@H]1[C@H]2C[C@@H]3c4[nH]c5cc(OC)ccc5c4CCN3C[C@H]2C[C@@H](OC(=O)c2cc(OC)c(OC)c(OC)c2)[C@@H]1OC
Potency [1]: inactive | Potency [2]: inactive | Potency [3]: inactive | outcome [4]: inactive | outcome [5]: inactive | Potency [6]: inactive | Potency [7]: inactive | Potency [8]: inactive | Potency [9]: inactive

C=CC(=O)OCCCCCCOC(=O)C=C
Potency [1]: inactive | Potency [2]: inactive | Potency [3]: inactive | outcome [4]: inactive | outcome [5]: inactive | Potency [6]: inactive | Potency [7]: inactive | Potency [8]: inactive | Potency [9]: inactive | Potency [10]: 39.4 µM (active) and 43.6 µM (active)

NC(Cc1ccc(Cl)cc1)C(=O)O (stereo unspecified)
Potency [1]: inactive | Potency [2]: inactive | Potency [3]: inactive | outcome [4]: inactive | outcome [5]: inactive | Potency [6]: inactive | Potency [7]: inactive | Potency [8]: inactive | Potency [9]: inactive | Potency [10]: inactive

CNC1(C)C2CCC(C2)C1(C)C (stereo unspecified)
Potency [1]: inactive | Potency [2]: inactive | Potency [3]: inactive | outcome [4]: inactive | outcome [5]: inactive | Potency [6]: inactive | Potency [7]: inactive | Potency [8]: inactive | Potency [9]: inactive | Potency [10]: inactive

NNCCc1ccccc1
Potency [1]: inactive | Potency [2]: inactive | Potency [3]: inactive | outcome [4]: inactive | outcome [5]: inactive | Potency [6]: inactive | Potency [7]: inactive | Potency [8]: inactive | Potency [9]: inactive | Potency [10]: inactive

CO[Si](OC)(OC)c1ccccc1
Potency [1]: inactive | Potency [2]: inactive | Potency [3]: inactive | outcome [4]: inactive | outcome [5]: inactive | Potency [6]: inactive | Potency [7]: inactive | Potency [8]: inactive | Potency [9]: inactive | Potency [10]: inactive
